High-throughput results: PubChem BioAssay, The Scripps Research Institute Molecular Screening Center
GPR151 ag = activators of human GPR151, primary screen, cell-based, PathHunter beta-arrestin, luminescence | PathHunter beta-arrestin GPR151 cells | hit rate 1% among 650,000 | activation, % at 11.2 µM | G-protein coupled receptor 151 (Homo sapiens), Q8TDV0 | AID 1508602, 2020; in the data active = activation above about 4.9%;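 note: 0% = median of compound wells and 100% = cells with positive control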
MITF inh = MITF inhibitors, primary screen, biochemical, AlphaScreen, human. AlphaScreen MITF homodimerization, bead proximity signal. hit rate 0.91% among 650,000. Microphthalmia-associated transcription factor (Homo sapiens), O75030. inhibition, % at 2.6 µM; in the data active = inhibition above about 50%;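 note: 0% = vehicle wells with protein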
FBW7 act = FBW7 E3 ligase activators, primary screen, biochemical, AlphaScreen, human | F-box/WD repeat-containing protein 7 (Homo sapiens), Q969H0 | AlphaScreen FBW7–phospho-cyclin E peptide binding, activator screen | normalized activity (activation), % at 26.1 µM | hit rate 0.13% among 650,000; in the data active = normalized activity above about 1.9%;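 note: purified mutant Fbw7 with reduced substrate affinity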
Target sequence (Q969H0 whole entry, looked up): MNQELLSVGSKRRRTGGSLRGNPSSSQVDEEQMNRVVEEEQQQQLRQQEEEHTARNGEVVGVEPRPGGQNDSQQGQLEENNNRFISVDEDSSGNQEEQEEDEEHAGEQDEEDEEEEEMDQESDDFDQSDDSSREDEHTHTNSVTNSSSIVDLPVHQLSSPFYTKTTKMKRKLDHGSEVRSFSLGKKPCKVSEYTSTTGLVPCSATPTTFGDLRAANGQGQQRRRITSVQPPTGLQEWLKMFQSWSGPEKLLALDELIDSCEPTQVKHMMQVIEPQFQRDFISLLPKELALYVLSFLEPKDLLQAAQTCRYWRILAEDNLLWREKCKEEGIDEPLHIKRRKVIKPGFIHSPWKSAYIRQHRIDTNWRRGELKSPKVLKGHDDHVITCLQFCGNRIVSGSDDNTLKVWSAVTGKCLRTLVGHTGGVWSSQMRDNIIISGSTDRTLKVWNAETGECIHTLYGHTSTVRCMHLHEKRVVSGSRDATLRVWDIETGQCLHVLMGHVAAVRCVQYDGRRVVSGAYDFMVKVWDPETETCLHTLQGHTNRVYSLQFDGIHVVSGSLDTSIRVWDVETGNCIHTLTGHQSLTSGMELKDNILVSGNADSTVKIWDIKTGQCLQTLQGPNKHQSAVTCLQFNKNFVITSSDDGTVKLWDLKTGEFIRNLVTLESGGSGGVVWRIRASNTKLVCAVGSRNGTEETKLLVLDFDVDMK
TEAD-YAP inh = TEAD-YAP interaction inhibition, primary screen, TEAD-YAP interaction inhibitor project, luminescence, HEK-TIYL cells; hit rate 1.4% among 640,000; inhibition, % at 9.12 µM; TEAD-Gal4/YAP UAS-luciferase luminescence; in the data active = inhibition above about 32%;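 note: 0% = median of test compound wells and 100% = reference inhibitor wells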
* = called active by the depositor. Hits are enriched below; roughly 3.4% of the tested compounds scored in any of these assays.

SMILES | GPR151 ag | MITF inh | FBW7 act | TEAD-YAP inh
COc1cc(OC)cc(C(=O)NCc2ccc(C(C)(C)C)cc2)c1 | 0.1 | 12.0 | 0.1 | 42.8*
COc1ccc(C2C3C(=O)N(c4ccccc4C)C(=O)C3ON2c2ccccc2)cc1 (configuration not stated) | 1.8 | 0.3 | 0.0 | -3.0
COc1ccc(NC(=O)c2ccc(S(=O)(=O)N3CCc4ccccc43)cc2)c2ccccc12 | 1.6 | -2.1 | -0.1 | 60.2*
Cc1ccc(Oc2ccc(-c3cnc4ccccc4n3)cc2[N+](=O)[O-])c(-n2nc3ccccc3n2)c1 | 0.7 | 6.2 | -0.1 | -0.6
O=C1N[C@@H](Cc2ccc(O)cc2)C(=O)N2CCN(C(=O)c3ccccc3)C[C@H]12 | -1.9 | -12.5 | 0.1 | -12.0
Cc1ccc(NC(=O)Nc2sc3c(c2C(N)=O)CCC3)cc1 | 0.3 | 4.5 | -0.1 | -42.9
CCOC(=O)c1cc2c(=O)n3ccccc3nc2n(C(C)C)c1=NC(=O)c1cccc(Cl)c1 | 0.6 | -7.8 | 0.1 | -6.7
Cc1cc(C(=O)NN)c2ccccc2n1 | -0.2 | -1.8 | -0.1 | 43.6*
O=C(Nc1nc2ccccc2[nH]1)c1ccccc1Cl | -10.8 | 3.4 | -0.2 | 82.7*
Cc1cc(NS(=O)(=O)c2ccc3c(c2)CCN3C(=O)C2CC2)ccc1Br | 0.3 | 9.8 | 0.6 | 10.9
N#Cc1c2c(c(Cl)n3c1nc1ccccc13)CCC2 | 0.2 | 10.8 | 1.9* | 1.7
Oc1cccc(Nc2nc(-c3cccnc3)cs2)c1 | -2.1 | 9.1 | -0.2 | 44.8*
Nc1cccc(-c2ncc(C(=O)NCc3ccccc3)s2)c1 | 0.6 | 10.8 | 0.1 | 3.2
CNC(=O)c1ccccc1Nc1cc(NC(=O)Cc2cccs2)ncc1C(F)(F)F | -1.3 | 8.1 | -0.3 | 74.3*
Cc1ccc(NC(=O)C(C)N2Cc3ccccc3C2=O)nc1 (configuration not stated) | -0.6 | 5.1 | 0.1 | 81.8*
CC1=NN(c2cccc(Cl)c2)C(=O)/C1=C/c1cc2c(cc1Cl)OCO2 | 1.2 | 7.6 | 0.3 | 2.4
O=C(COCc1nc2ccccc2c(=O)[nH]1)NC(c1ccccc1)c1ccccc1 | 0.0 | 3.6 | 0.1 | -2.6
COc1ccc(CCNc2nc(Nc3ccc4ncccc4c3)ncc2C)cc1 | -0.6 | 19.9 | 0.1 | 33.4*
COc1cc(OC)cc(C(=O)N/N=C(\C)CC(=O)Nc2ccccc2C(F)(F)F)c1 | -1.6 | -1.7 | -0.2 | 49.5*
O=C(N/N=C/c1ccccc1[N+](=O)[O-])c1ccccc1[N+](=O)[O-] | -1.1 | -4.2 | -0.1 | -46.4
O=C(O)c1cccc(Nc2nc(-c3ccc(O)c(O)c3)cs2)c1 | -0.5 | 79.6* | 0.0 | 14.6
CCCCOC(=O)Nc1sc2c(c1C#N)CCCC2 | 0.9 | -3.1 | 0.2 | -107.0
COc1ccc(/C=C(/C#N)c2cccc(F)c2)cc1OC | 1.1 | -3.8 | -0.3 | -9.0
CC(=O)N(/N=C1\Sc2ccccc2C1=O)c1ccccc1[N+](=O)[O-] | -1.4 | 25.2 | -0.4 | 59.0*
CC1Oc2ccccc2N(CC(=O)N(C(C)C)C(C)C)C1=O (configuration not stated) | 0.8 | 8.2 | -0.2 | 50.8*
SMILES | GPR151 ag | MITF inh | FBW7 act | TEAD-YAP inh
Cn1c(=O)c2c(nc(N3CCCCC3)n2CCCNC2=NCCC2)n(C)c1=O | -0.3 | -19.7 | 0.1 | -4.9
Oc1ccc(C2=Nn3c(nnc3-c3ccc(Br)cc3)SC2)cc1O | 2.5 | -3.4 | -0.4 | 65.7*
O=C(O)c1ccc(NC(=O)c2ccc(Oc3ccccc3)cc2)cc1 | -1.1 | 12.8 | -0.3 | 39.1*
Cc1ccc(S(=O)(=O)CCC(=O)Nc2sc3c(c2C#N)CCCC3)cc1 | 1.5 | 10.2 | 0.0 | 7.7
Cc1cc(/C=C2\C(=O)NC(=O)N(c3cccc(F)c3)C2=O)c(C)n1C | 0.9 | 55.0* | 0.0 | 0.8
CCN1CCN(C(=O)c2ccc(SCc3ccccc3F)c([N+](=O)[O-])c2)CC1 | 0.3 | 2.4 | 0.1 | -1.0
CCc1cc2c(NCCc3ccccc3)ncnc2s1 | 2.4 | 0.3 | 0.0 | 36.2*
CCC(=O)NC(c1ccco1)c1ccc2cccnc2c1O (configuration not stated) | -1.7 | 69.9* | -1.8 | 26.7
O=C(Nc1ccc(Cl)cc1Cl)c1cc(F)ccc1[N+](=O)[O-] | -1.8 | 4.1 | 0.3 | 76.1*
COc1ccc(NC(=O)c2ccc(S(=O)(=O)N3CCc4ccccc4C3)cc2)c2ccccc12 | 1.2 | 17.5 | 0.1 | -2.0
O=C(c1ccc(F)cc1)C1CCN(S(=O)(=O)c2ccccc2C(F)(F)F)CC1 | -1.6 | -1.9 | 0.7 | -2.5
CN(CC(=O)Nc1ccccc1C(N)=O)S(=O)(=O)c1ccccc1 | 0.2 | 16.4 | 0.1 | 1.7
OCCC1CN(Cc2cccc3cnccc23)CCN1Cc1ccc(F)c(F)c1 (configuration not stated) | -1.7 | 5.3 | 0.3 | 1.5
O=C(COc1ccccc1Br)Nc1nccs1 | -8.8 | 12.8 | -0.1 | 75.0*
CC(=O)N1C(=S)NC(=O)/C1=C/c1cc2cc(C)ccc2nc1N1CCOCC1 | 0.6 | -0.7 | 0.0 | 37.6*
CCCOC(=O)c1cccc(NC(=O)COc2ccc(Br)cc2)c1 | 0.9 | 14.6 | -0.4 | -17.6
O=C1N(Cc2ccc(F)cc2)c2ccccc2OC1(F)F | 0.9 | 2.5 | -0.1 | -3.5
Cc1ccc(-c2c(Nc3ccccc3C)c(=O)c2=O)cc1 | 2.6 | -0.2 | 0.1 | 48.6*
O=C(O)c1ccc(-c2cnc3ccc(NC4CCC(O)CC4)nn23)cc1 (configuration not stated) | -0.4 | -9.5 | 0.2 | 0.4
N#C/C(=C\c1ccncc1)C(=O)Nc1cccc(S(=O)(=O)N2CCCCC2)c1 | 1.4 | 10.0 | 0.1 | 0.1
Cc1ccc2nc(C(F)(F)F)c(C#N)c(N)c2c1 | -0.6 | -10.2 | -0.1 | 44.9*
Cc1nc(C)n(-c2ccc(Nc3nccc(-c4cccc(-n5cncn5)c4)n3)cc2)n1 | -0.2 | 9.2 | 0.0 | 44.5*
CCOC(=O)c1ccc(N2C(=O)c3ccccc3NC2c2ccc(Cl)cc2)cc1 (configuration not stated) | 0.2 | -5.3 | 0.0 | -43.9
CCN(Cc1ccccc1)c1ccc(/C=N/Nc2ncnc(N)c2[N+](=O)[O-])cc1 | -3.7 | 12.2 | -0.5 | 37.1*
COc1ccc(-n2nc(C(=O)N(C)Cc3ccccc3)c3ccccc3c2=O)c(OC)c1 | 0.0 | 3.2 | -0.1 | 6.3
C/C(=N\N=C1/NC(=O)C(C)S1)c1ccc(C)cc1 (configuration not stated) | -0.4 | -0.9 | -0.5 | 47.2*
